Laboratory results published in ChEMBL document CHEMBL3988442, “University of Dundee, Small-Polar-MMV Screening Library” (2021).

What follows are compounds tested against T1, Aspartate--tRNA(Asp/Asn) ligase (Mycobacterium tuberculosis (strain ATCC 25618 / H37Rv)) (UniProt P9WFW3) (assay: Assay for Asp RNA synthetase-1 from Mycobacterium tuberculosis). Settings: 30 µM.
T1 sequence (whole entry): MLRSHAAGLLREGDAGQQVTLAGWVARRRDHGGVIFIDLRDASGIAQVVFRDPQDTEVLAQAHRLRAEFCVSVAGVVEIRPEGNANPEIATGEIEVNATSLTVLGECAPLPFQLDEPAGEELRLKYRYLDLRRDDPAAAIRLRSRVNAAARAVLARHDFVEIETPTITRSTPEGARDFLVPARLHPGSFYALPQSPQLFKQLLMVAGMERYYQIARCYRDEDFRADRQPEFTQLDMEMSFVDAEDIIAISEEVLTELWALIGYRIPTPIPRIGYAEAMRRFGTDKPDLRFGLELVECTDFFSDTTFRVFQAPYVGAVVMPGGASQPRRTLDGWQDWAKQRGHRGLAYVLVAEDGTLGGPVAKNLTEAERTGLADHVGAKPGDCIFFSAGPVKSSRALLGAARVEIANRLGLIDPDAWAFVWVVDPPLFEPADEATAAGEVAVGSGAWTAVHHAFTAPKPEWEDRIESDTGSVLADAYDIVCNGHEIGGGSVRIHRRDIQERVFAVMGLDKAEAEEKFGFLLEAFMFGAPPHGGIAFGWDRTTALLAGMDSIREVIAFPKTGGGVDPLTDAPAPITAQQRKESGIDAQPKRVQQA
Assay type: functional
Parameters: scale not given: in the data most compounds retested in dose-response had high values
Cn1ccnc1CNC1CCCN(Cc2noc(C3CC3)n2)C1 (stereo not given) was tested, and the Percent Effect was -0.413%. O=C(Cc1ccc(O)c(Cl)c1)N1CCCCC1CCn1cccn1 (stereo not given) showed a Percent Effect of -0.725%. O=C(Cn1cnnn1)N1CCCCC1Cn1cccn1 (stereo not given) showed a Percent Effect of -0.885%. With CC(C)NC(=O)N1CCC2(C1)CN(c1ccsc1)C(=O)CN2C (stereo not given) the Percent Effect was 11.4%. In the case of COc1cccc(OCC2CCCN(C(C)=O)C2)c1 (stereo not given), the Percent Effect was 3.99%. In the case of CCc1nnc2n1CCN(C(=O)c1csc(-c3cnn(C)c3)n1)C2, the Percent Effect was 0.836%. COCCN1C[C@@H]2CN(Cc3ccsc3)CCC[C@]2(C(=O)O)C1 was tested, and the Percent Effect was 2.26%. Compound CN(Cc1ccco1)Cc1ccccc1CNC(=O)c1ccncc1 has a Percent Effect of -0.97%. CC(=O)N1CCCN(C(=O)NCc2cc[nH]n2)CC1 showed a Percent Effect of -1.74%. Work on Cc1noc2ncc(C(=O)N(CC3CCOC3)C3CC3)cc12 (stereo not given) yielded a Percent Effect of 2.12%. Work on Cn1nc(C2CCCN(C(=O)CO)C2)cc1O (stereo not given) yielded a Percent Effect of 3.92%. With COCc1cn([C@@H]2c3ccccc3C3(CCNCC3)[C@H]2O)nn1 the Percent Effect was 3.45%. Work on CCCNC(=O)CNc1cc(C(=O)N2CCSCC2)ccc1C yielded a Percent Effect of -2.64%. With Cc1cnc2n(c1=O)CC(C(=O)Nc1cccc3cccnc13)CS2 (stereo not given) the Percent Effect was 16.3%. For CC(NC1CCN(CCS(C)(=O)=O)CC1)c1ccc(Cl)cc1 (stereo not given), the Percent Effect was 7.04%. For c1cnc(N2CCC3(CC2)CN(CC2CC2)c2ccccc23)nc1, the Percent Effect was 3.62%. Work on O=C(c1ccccn1)N1C[C@@H]2CC[C@H](C1)N(C(=O)CCc1ccsc1)C2 yielded a Percent Effect of 0.446%. With CC(C)N1CCC(Cc2cc(-c3ccccc3C(=O)O)ncn2)CC1 the Percent Effect was -0.134%. Cc1cnn(CC(C)NCc2ccc(OCc3ccncc3)cc2)c1 (stereo not given) was tested, and the Percent Effect was -0.0437%. In the case of CN(C)C(=O)COCc1cncc2c1CCN(Cc1cnn(C)c1)C2, the Percent Effect was 6.12%.
